From PubChem
NPC1 promoter act = activates the NPC1 promoter. 320,000 tested, 2.4% active. Potency, µM (doses to about 9.22 µM), for inactives: at the highest dose activation, usual class: activators. Huh7 NPC1 promoter luciferase reporter, 24 h; further: % of control where 0% means no effect; nearly all actives have a fitted effect of over 60% in size
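Luminescence from an NPC1 promoter-driven luciferase reporter in stably transfected Huh7 cells was measured after 24 h compound treatment at 37 °C, followed by 10 min ambient incubation with luciferase detection reagent.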
ELG1 genotox = induces genotoxicity in HEK293T cells with luciferase-tagged ELG1 | 330,000 tested, 1.3% active | Potency, µM (doses to about 46 µM), without a hit: at the top dose activity change, positive = activation, hits mostly activators | HEK293T ELG1-luciferase reporter, luminescence, 16 h; further: % of control where 0% means no effect; nearly all actives have a fitted effect of over 60% in size
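DMSO vehicle served as control against compound-treated ELG1-luciferase HEK293T cells; exposure lasted 16 hr at 37 °C and 5% CO2, followed by ONE-Glo luminescence detection after 30 min.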
Rab9 prom act = activators of Rab9 promoter. Potency, µM (doses to about 9.22 µM), without a hit: top-dose activation, negative = inhibition, usual class: activators. 320,000 tested, 2.8% active. Huh7 Rab9 promoter-luciferase reporter, luminescence, 24 h; further: % of control where 0% means no effect; nearly all actives have a fitted effect of over 60% in size
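Huh7 cells stably carrying a Rab9 promoter-luciferase reporter, 1500 cells per well in OP-MEM I with 10% FBS, treated with compound 24 hours at 37C. Luciferase activity read by luminescence after 10 minutes with Amplite reagent.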
SMN2 splice up = increases expression of the SMN2 splice variant; HEK293 SMN2-luciferase splicing reporter, luminescence, 30-36 h; Potency, µM (highest dose often 46.1 µM), without a hit: at the top dose activity change, positive = activation, actives largely listed as activators; 210,000 tested, 2.8% active; AID 1458; further: % of control where 0% means no effect; nearly all actives have a fitted effect of over 55% in size
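HEK293 cells carry an SMN2 […]–luciferase reporter in which exon 7 inclusion puts luciferase in frame. Cells were plated 10-12 h before compound addition, then incubated 30-36 h at 37C. ONE-Glo luminescence was read; sodium butyrate at 4.5 mM final served as control.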
FLuc modulator = counter-screen for miR-21 project: firefly luciferase inhibitors or activators; P08659; purified FLuc, Km substrates, luminescence inhibition; Potency, µM (series often up to 57.5 µM), inactives show at the top dose activity change, negative = inhibition, usual class: inhibitors; 360,000 tested, 6.9% active;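 further: plate controls were vehicle for no effect and reference inhibitor for full effect; nearly all actives have a fitted effect of over 55% in size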
Target sequence (P08659 whole entry, looked up): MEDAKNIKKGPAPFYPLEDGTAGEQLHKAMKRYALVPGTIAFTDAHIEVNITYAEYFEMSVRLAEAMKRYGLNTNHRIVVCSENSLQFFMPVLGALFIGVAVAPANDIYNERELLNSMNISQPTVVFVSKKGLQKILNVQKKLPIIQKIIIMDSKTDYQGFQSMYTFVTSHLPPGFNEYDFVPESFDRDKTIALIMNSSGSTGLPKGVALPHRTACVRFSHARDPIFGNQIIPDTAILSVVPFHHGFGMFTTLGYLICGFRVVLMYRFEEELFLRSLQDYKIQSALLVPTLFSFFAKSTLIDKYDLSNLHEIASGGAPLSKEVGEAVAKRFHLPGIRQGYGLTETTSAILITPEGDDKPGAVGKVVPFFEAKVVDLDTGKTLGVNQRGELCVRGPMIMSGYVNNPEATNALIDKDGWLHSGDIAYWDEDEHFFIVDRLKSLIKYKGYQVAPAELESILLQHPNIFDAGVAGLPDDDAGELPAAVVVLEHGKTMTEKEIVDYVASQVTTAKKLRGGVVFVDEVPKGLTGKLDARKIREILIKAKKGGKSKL
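Biochemical qHTS of compounds, final roughly 60 µM downward over six points, against 10 nM purified firefly luciferase using Km concentrations of substrates (10 uM D-luciferin, 10 uM ATP) in Tris acetate pH 7.5 buffer; luminescence output.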
An asterisk follows results filed as active. A selection: hits, their analogues and other compounds. The true share with any hit is near 7.5%. The call rests on the fitted dose curve; in most records, active means well fitted curve in the direction sought with a large enough effect; inconclusive means small, poorly fitted or top-dose-only effect, or another doubt; inactive means no such curve, though single readings can be large; an effect the other way counts as inactive or inconclusive. Potency means the concentration at half of the fitted maximal effect.

Screening O=C(Oc1cccc(-c2cnc3ccccc3n2)c1)c1ccco1 returned NPC1 promoter act inconclusive, ELG1 genotox inconclusive, Rab9 prom act 3.16µM*, SMN2 splice up 12.6µM* and FLuc modulator 23.9µM*.
Screening C=CCn1c(SCC(=O)NC(=O)NCc2ccco2)nc2sc(CC)cc2c1=O returned NPC1 promoter act -2.2%, ELG1 genotox 9.9%, Rab9 prom act -2.9%, SMN2 splice up 4.6% and FLuc modulator 2.7%.
Screening COC(=O)c1sccc1NC(=O)Cc1ccc(OC)cc1 returned NPC1 promoter act -2.2%, ELG1 genotox 3.5%, Rab9 prom act -1.9%, SMN2 splice up -4.2% and FLuc modulator -6.3%.
For CCNc1nc(Oc2ccc(C(=O)OC)cc2)nc(N(C)C)n1 the results were NPC1 promoter act -0.3%, ELG1 genotox 0.8%, Rab9 prom act -3.2%, SMN2 splice up -19.3% and FLuc modulator 3.2%.
Screening Cc1ccc(O)c(N=Nc2ccc(S(=O)(=O)N3CCCC3)cc2)c1 returned NPC1 promoter act inconclusive, ELG1 genotox 8.8%, Rab9 prom act inconclusive and FLuc modulator 15.1µM*.
O=C(c1ccncc1)N1CCC2(CCCN(Cc3nccs3)C2)CC1 was read as SMN2 splice up -9.2%.
Screening Cc1csc(SCCN2C(=O)c3ccccc3C2=O)n1 returned NPC1 promoter act inconclusive, ELG1 genotox inconclusive, Rab9 prom act inconclusive, SMN2 splice up 7.9% and FLuc modulator 13.5µM*.
CCOc1ccc(CN(C)CC(=O)NCc2ccccc2Cl)cc1 was read as NPC1 promoter act -4.7%, ELG1 genotox 1.4%, Rab9 prom act 0.4%, SMN2 splice up -37.4% and FLuc modulator -4.1%.
Screening CC(=O)N/N=C/c1cc(C)n(-c2ccc(Br)cc2)c1C returned NPC1 promoter act 4.5%, ELG1 genotox -0.3%, Rab9 prom act 10.2%, SMN2 splice up -12.9% and FLuc modulator -17.6%.
Screening Cc1cc(=O)[nH]c(SCCCOc2ccccc2Cl)n1 returned NPC1 promoter act 12.1%, ELG1 genotox -7.3%, Rab9 prom act 1.1%, SMN2 splice up -2.5% and FLuc modulator 23.9µM*.
For CCN1CCN(C(CNS(=O)(=O)c2cccs2)c2cccnc2)CC1 (configuration not stated) the results were NPC1 promoter act -1.6%, ELG1 genotox 0.3%, Rab9 prom act -1.8% and FLuc modulator 1.4%.
`CCCc1nnc(SCC(=O)N2CCOCC2)n1Cc1ccco1` gave NPC1 promoter act -3.2%, ELG1 genotox -0.8%, Rab9 prom act 0.7%, SMN2 splice up 15.3% and FLuc modulator 1.1%.
Screening CCC(C)NS(=O)(=O)c1ccc(NC(=O)c2cccs2)cc1 (configuration not stated) returned NPC1 promoter act -8.3%, ELG1 genotox -2.3%, Rab9 prom act -2.3% and FLuc modulator -1.1%.
CC1CCc2c(nc3sc4c(c3c2N)CCCC4)C1 (configuration not stated) was read as NPC1 promoter act inconclusive, ELG1 genotox 2.3%, Rab9 prom act inconclusive, SMN2 splice up inconclusive and FLuc modulator 4.78µM*.
Cc1ccc(OCCN2C(=O)c3ccccc3C2=O)c([N+](=O)[O-])c1 was read as NPC1 promoter act 13.5%, ELG1 genotox 7.1%, Rab9 prom act 25.9%, SMN2 splice up -25.2% and FLuc modulator 21.3µM*.
Screening CCN(CC(=O)NCc1ccc(Cl)cc1)C(=O)/C=C/c1ccc(C#N)cc1 returned NPC1 promoter act 0.9%, ELG1 genotox -5.8%, Rab9 prom act 0.3% and FLuc modulator -1.7%.
`c1ccc(Nc2ncnc3c2oc2ccccc23)cc1` gave SMN2 splice up -0.3% and FLuc modulator 21.3µM*.
O=[N+]([O-])c1cccc(/C=N/N=C\c2ccccc2)c1 was read as NPC1 promoter act 1.6%, ELG1 genotox 7.7%, Rab9 prom act -2.0% and FLuc modulator 3.38µM*.
`COc1ccccc1-n1nc(C(=O)NCc2ccco2)c2ccccc2c1=O` gave NPC1 promoter act -0.1%, ELG1 genotox -0.8%, Rab9 prom act 2.2%, SMN2 splice up 2.1% and FLuc modulator 1.4%.
